For 40 targets, log2 fold change results are on record in the supplement of paper PMC12819154, “High-throughput peptide-centric local stability assay extends protein–ligand identification to membrane proteins, tissues and bacteria” (Nature Structural & Molecular Biology, 2025).
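Further: lysate desalted by size exclusion to strip endogenous ATP, peptide intensities built from DIA-NN precursor signals, and peptides missing any value discarded before comparison.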

Sequence of UniProt P76550 (P76550 whole entry): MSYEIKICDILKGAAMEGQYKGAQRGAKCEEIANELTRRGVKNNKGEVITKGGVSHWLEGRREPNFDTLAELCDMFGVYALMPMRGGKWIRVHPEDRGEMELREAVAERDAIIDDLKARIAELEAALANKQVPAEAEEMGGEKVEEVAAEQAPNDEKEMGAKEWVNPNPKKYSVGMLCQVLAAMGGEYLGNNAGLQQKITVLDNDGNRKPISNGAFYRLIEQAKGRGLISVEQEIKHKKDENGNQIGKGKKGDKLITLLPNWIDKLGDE
Sequence of UniProt P46887 (P46887 whole entry): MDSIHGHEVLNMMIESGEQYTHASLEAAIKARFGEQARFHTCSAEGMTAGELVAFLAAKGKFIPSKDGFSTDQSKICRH
Sequence of UniProt P76422 (P76422 whole entry): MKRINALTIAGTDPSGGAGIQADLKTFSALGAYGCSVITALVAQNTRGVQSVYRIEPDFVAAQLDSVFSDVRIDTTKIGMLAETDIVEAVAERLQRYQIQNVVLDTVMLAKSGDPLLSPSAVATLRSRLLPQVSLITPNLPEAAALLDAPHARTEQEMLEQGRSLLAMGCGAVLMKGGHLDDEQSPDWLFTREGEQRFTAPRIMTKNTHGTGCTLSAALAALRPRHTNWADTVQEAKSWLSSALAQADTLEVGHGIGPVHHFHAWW
Sequence of UniProt P75745 (P75745 whole entry): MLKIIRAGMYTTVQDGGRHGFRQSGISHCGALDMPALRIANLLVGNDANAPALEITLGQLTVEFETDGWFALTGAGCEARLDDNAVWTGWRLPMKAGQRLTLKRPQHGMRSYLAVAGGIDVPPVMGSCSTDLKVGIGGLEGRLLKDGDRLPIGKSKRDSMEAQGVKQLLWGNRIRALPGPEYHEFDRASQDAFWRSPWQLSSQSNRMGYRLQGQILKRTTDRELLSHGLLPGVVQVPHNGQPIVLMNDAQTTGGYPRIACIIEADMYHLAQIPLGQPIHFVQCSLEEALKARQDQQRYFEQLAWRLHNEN
Sequence of UniProt P26612 (P26612 whole entry): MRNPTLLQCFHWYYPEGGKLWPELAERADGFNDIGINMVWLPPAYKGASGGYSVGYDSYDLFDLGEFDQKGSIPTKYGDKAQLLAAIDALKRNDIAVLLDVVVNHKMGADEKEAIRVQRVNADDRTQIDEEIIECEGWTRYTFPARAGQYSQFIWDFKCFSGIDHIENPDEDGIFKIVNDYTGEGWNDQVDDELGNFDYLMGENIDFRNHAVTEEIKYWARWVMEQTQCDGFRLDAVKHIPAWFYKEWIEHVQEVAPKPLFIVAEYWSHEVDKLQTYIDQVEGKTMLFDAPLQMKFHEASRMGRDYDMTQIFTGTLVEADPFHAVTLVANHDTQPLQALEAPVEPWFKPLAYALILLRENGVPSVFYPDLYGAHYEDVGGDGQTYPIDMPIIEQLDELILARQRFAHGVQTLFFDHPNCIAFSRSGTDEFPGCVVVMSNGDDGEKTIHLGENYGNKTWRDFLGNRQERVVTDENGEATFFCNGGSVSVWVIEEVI
Sequence of UniProt P64610 (P64610 whole entry): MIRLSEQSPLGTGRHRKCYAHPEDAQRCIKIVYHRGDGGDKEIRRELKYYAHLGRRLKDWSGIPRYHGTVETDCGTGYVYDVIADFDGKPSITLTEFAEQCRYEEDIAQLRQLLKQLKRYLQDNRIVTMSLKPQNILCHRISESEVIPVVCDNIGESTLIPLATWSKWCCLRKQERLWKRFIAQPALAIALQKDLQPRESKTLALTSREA
Sequence of UniProt P75728 (P75728 whole entry): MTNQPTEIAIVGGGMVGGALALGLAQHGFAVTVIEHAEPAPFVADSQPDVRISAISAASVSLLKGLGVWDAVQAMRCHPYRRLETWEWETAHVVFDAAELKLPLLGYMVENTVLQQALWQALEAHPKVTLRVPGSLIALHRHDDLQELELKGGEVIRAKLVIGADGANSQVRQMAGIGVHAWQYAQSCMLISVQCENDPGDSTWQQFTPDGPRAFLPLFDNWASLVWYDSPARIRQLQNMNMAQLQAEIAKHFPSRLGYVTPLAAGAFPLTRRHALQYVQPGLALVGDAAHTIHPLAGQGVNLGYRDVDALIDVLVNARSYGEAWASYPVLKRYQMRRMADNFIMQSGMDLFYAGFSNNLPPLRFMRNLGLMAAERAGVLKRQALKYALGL
Sequence of UniProt P03835 (P03835 whole entry): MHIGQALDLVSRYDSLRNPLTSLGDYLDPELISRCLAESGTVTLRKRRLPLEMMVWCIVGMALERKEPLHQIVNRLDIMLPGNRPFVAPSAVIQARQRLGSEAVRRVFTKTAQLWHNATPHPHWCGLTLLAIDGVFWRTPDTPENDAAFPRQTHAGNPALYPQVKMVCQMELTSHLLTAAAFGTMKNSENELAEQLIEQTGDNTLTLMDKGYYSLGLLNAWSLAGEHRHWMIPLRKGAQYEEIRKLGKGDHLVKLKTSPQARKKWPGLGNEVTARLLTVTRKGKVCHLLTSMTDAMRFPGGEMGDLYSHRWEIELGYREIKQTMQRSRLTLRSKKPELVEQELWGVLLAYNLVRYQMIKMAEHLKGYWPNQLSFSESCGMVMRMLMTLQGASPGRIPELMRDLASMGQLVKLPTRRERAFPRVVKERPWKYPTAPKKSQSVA
Sequence of UniProt P25539 (P25539 whole entry): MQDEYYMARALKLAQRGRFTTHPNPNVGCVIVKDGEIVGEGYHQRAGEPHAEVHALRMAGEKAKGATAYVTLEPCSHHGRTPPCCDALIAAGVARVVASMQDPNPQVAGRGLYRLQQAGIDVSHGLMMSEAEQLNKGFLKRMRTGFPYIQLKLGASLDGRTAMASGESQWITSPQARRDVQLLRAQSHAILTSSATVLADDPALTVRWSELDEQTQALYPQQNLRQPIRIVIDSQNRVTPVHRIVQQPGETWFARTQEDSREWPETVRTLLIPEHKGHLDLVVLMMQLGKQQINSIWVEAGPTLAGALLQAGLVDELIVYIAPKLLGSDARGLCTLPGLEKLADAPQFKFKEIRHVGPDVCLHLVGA
Sequence of UniProt P76502 (P76502 whole entry): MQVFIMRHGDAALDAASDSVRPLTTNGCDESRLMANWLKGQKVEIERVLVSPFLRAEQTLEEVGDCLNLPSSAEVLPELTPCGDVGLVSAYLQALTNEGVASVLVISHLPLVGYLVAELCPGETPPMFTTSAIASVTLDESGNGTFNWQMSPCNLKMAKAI
Sequence of UniProt P00452 (P00452 whole entry): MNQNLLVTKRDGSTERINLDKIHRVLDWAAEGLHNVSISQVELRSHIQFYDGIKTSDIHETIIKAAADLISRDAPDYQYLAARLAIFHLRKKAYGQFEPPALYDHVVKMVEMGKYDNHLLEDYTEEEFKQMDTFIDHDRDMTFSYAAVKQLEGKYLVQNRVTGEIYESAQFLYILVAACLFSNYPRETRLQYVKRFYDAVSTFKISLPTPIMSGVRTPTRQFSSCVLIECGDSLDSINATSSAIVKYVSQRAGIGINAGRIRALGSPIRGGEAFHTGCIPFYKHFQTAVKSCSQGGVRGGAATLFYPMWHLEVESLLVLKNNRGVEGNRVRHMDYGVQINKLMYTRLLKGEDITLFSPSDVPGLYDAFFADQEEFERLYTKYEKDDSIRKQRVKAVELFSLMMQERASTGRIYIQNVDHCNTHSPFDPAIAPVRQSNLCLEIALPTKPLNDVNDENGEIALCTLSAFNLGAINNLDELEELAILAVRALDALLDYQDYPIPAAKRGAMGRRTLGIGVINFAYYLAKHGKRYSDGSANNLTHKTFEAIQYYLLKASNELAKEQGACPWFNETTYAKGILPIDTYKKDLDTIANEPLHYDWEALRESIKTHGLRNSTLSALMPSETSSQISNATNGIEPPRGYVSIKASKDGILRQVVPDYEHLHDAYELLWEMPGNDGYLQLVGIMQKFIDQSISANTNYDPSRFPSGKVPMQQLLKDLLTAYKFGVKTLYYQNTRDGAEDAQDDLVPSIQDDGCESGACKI
Sequence of UniProt P27830 (P27830 whole entry): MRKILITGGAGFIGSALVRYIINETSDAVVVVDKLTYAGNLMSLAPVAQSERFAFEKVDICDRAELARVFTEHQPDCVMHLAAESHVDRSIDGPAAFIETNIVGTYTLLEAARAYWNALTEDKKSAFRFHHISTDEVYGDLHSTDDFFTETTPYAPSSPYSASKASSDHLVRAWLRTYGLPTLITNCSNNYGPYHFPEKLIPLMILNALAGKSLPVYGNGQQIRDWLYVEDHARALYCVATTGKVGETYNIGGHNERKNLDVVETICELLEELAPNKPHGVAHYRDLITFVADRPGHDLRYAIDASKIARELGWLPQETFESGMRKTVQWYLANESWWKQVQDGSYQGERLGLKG
Sequence of UniProt P08400 (P08400 whole entry): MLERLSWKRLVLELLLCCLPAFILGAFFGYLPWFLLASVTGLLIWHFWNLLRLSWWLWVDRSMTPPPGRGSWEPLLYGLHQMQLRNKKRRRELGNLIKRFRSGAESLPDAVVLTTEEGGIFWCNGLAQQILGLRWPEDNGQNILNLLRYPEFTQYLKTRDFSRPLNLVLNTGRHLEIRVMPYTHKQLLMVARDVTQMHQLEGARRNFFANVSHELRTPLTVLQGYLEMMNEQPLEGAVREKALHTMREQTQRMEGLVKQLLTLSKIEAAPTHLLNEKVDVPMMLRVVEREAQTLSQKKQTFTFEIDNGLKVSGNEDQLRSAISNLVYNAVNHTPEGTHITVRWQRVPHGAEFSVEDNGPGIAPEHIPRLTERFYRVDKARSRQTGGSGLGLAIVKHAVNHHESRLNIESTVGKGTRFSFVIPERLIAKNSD
Sequence of UniProt P0C0L2 (P0C0L2 whole entry): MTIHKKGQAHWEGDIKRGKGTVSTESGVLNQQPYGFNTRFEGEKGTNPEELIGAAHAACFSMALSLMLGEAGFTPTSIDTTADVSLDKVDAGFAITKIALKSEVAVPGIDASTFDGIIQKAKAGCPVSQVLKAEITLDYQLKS
Sequence of UniProt P33343 (P33343 whole entry): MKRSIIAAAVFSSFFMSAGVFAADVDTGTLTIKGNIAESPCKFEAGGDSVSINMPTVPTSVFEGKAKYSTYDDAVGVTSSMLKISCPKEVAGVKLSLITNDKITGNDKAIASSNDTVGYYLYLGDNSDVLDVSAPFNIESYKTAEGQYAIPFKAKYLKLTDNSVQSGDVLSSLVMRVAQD

Compound in this assay: Nc1ncnc2c1ncn2[C@@H]1O[C@H](COP(=O)(O)OP(=O)(O)OP(=O)(O)O)[C@@H](O)[C@H]1O [adenosine 5'-triphosphate]
The assay can be described thus: log2 fold change of tryptic peptide abundance, ligand vs vehicle (limited proteolysis) (log2 ratio); higher = more trypsin-susceptible (destabilized). The conditions noted are these: ligand concentration: 5 mM; sample: E. coli desalted lysate; replicate design: treated before aliquoting. The protocol:
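HT-PELSA: desalted E. coli K-12 BW25113 lysate (with 12 mM MgCl2) incubated with 5 mM ATP (pH 7) or water for 30 min at 25 C, then a 4 min trypsin pulse at 22 C. Peptides were quantified by DIA-MS (4 replicates). Value is the peptide log2 fold change (treated/control); negative = stabilized. Scale: negative = ligand-stabilized region.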
Consider “UniProt P64610 (peptide sequence: IVTMSLKPQNILCHR, peptide start residue: 126)”, for which the log2 fold change is -0.974.
Regarding “UniProt P00959 (peptide sequence: HTIMVANLAPRK, peptide start residue: 630)”, the log2 fold change was -0.728.
The same measure for “UniProt P0A6H5 (peptide sequence: VQAIEKNR, peptide start residue: 113)”: 1.65; for “UniProt P76134 (peptide sequence: TMNSVQLTAQK, peptide start residue: 298)”: -0.467; for “UniProt P27830 (peptide sequence: ASSDHLVR, peptide start residue: 172)”: -0.668.
For “UniProt P04949 (peptide sequence: NQSALSSSIER, peptide start residue: 21)”, the log2 fold change is 0.651.
The same measure for “UniProt P75958 (peptide sequence: GVADALK, peptide start residue: 153)”: -0.59; for “UniProt P10907 (peptide sequence: ILELDGLLK, peptide start residue: 121)”: -0.369; for “UniProt P26612 (peptide sequence: TIHLGENYGNK, peptide start residue: 446)”: 0.945.
The same measure for “UniProt P08660 (peptide sequence: RNQTLLTLHSLNMLHSR, peptide start residue: 306)”: -0.461; for “UniProt P0C0L2 (peptide sequence: GQAHWEGDIKR, peptide start residue: 7)”: -0.717; for “UniProt P76010 (peptide sequence: FLNVSPTVER, peptide start residue: 213)”: -1.34.
The result for “UniProt P75915 (peptide sequence: VLGSLYYR, peptide start residue: 10)” reads 0.747; that for “UniProt P76550 (peptide sequence: PISNGAFYR, peptide start residue: 210)”, -0.83.
Take “UniProt P25539 (peptide sequence: LADAPQFK, peptide start residue: 342)”: the log2 fold change was -0.381.
The result for “UniProt P76085 (peptide sequence: QLGGDASGCSLR, peptide start residue: 198)” reads -1.23; that for “UniProt P30178 (peptide sequence: QMGSEEQEAK, peptide start residue: 22)”, -1.15.
For the target “UniProt P0DMC5 (peptide sequence: FTDTGCIVLHVR, peptide start residue: 600)”, the log2 fold change is -1.13.
The result for “UniProt P76340 (peptide sequence: ILLIEDNQR, peptide start residue: 3)” reads -0.349; that for “UniProt P0AEK2 (peptide sequence: ALSDDQRAGILAQVPAGR, peptide start residue: 191)”, 0.83; that for “UniProt P08400 (peptide sequence: FSFVIPER, peptide start residue: 417)”, 2.08.
For “UniProt P75960 (peptide sequence: LHGAHTVELNLEPSQVGNEFAEK, peptide start residue: 231)”, the log2 fold change stood at 0.525.
Consider “UniProt P76502 (peptide sequence: VLVSPFLR, peptide start residue: 48)”, for which the log2 fold change turned out to be 0.397.
Take “UniProt P25519 (peptide sequence: IDRDEENKPNR, peptide start residue: 329)”: the log2 fold change is -1.08.
The result for “UniProt P46887 (peptide sequence: GKFIPSKDGFSTDQSK, peptide start residue: 60)” reads 0.606; that for “UniProt P00562 (peptide sequence: ILDEAGLPGELR, peptide start residue: 375)”, 0.23; that for “UniProt P75728 (peptide sequence: LVIGADGANSQVR, peptide start residue: 160)”, 0.798.
The result for “UniProt P24203 (peptide sequence: ILLTKTDVAGEAEKLHER, peptide start residue: 155)” reads 1.26; that for “UniProt P07862 (peptide sequence: AWTTLGCK, peptide start residue: 244)”, -0.633; that for “UniProt P75796 (peptide sequence: VHGLLPGKDAAAR, peptide start residue: 430)”, 1.01.
Consider “UniProt P14377 (peptide sequence: LVALGHLAAGVAHEIR, peptide start residue: 242)”, for which the log2 fold change is 1.01.
Consider “UniProt P00452 (peptide sequence: FYDAVSTFK, peptide start residue: 196)”, for which the log2 fold change is -3.51.
The result for “UniProt P77302 (peptide sequence: KEEETALSCR, peptide start residue: 80)” reads -1.39; that for “UniProt P33343 (peptide sequence: LSLITNDKITGNDK, peptide start residue: 95)”, -0.561.
As to “UniProt P75745 (peptide sequence: QLLWGNR, peptide start residue: 167)”, the log2 fold change is -0.312.
With “UniProt P03835 (peptide sequence: DLASMGQLVK, peptide start residue: 402)”, the log2 fold change was -1.3.
The result for “UniProt P39410 (peptide sequence: HIAQEMPEKIR, peptide start residue: 422)” reads -1.96; that for “UniProt P33599 (peptide sequence: QDLEMEALTFKPEEWGMKR, peptide start residue: 186)”, -1.6.
The result for “UniProt P76422 (peptide sequence: NTHGTGCTLSAALAALRPR, peptide start residue: 207)” reads -1.45; that for “UniProt P22939 (peptide sequence: GLPTCHVK, peptide start residue: 97)”, 0.252.
